Bioassay records: PubChem, National Center for Advancing Translational Sciences (NCATS)
TDP1 cell noCPT: qHTS for Inhibitors of human tyrosyl-DNA phosphodiesterase 1 (TDP1): qHTS in cells in absence of CPT; Potency, µM (top dose mostly 46.2 µM), without a hit: at the top dose activity change, negative = growth inhibition, usual class: inhibitors; 15% of 420,000 active; DT40 Tdp1-/- hTDP1 cells, no CPT, ATP luminescence, 48 h; also: nearly all actives have a fitted effect of over 55% in size
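Luminescent ATP content (CellTiter-Glo) served as the growth readout. Knockout chicken DT40 cells expressing human TDP1 were exposed to compounds without camptothecin for a minimum 48 hr at 37 °C.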
HT1080 IDH1KD tx: HT-1080 IDH1 knockdown cell toxicity (counter line) | HT-1080 IDH1 knockdown viability, ATP luminescence, 48 h | Potency, µM (titrated, usually from 46.1 µM), for inactives: at the top dose activity, negative = toxicity, actives largely listed as cytotoxic | 2% of 360,000 active | AID 686971;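 also: 0% = DMSO wells and -100% = cell-free medium wells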
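% activity derives from luminescence (CellTiter-Glo), normalised to DMSO and no-cell wells. HT-1080-IDH1KD cells, 750/well, had 48 h compound exposure at 37 °C.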
HT1080NT lethal: kills 2HG-producing HT-1080-NT fibrosarcoma cells | AID 686970 | 1.6% of 360,000 active | HT-1080-NT fibrosarcoma viability, CellTiter-Glo ATP luminescence, 48 h | Potency, µM (doses to about 46.1 µM), inactives show top-dose activity, negative = less viability, hits mostly cytotoxic;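 also: NT is the 2HG producing partner of a matched IDH1 knockdown line; 0% = DMSO-treated cells and -100% = media-only wells without cells; nearly all actives have a fitted effect of over 55% in size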
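Compounds were tested in concentration-response format on HT-1080-NT cells for 48 hours at 37 degrees C. Cell viability came from CellTiter-Glo luminescence; curves were classified by r2, response magnitude and activity.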
DT40 TDP1 CPT: DT40-hTDP1 cell growth loss with CPT; chicken DT40 Tdp1-/-;hTDP1 cells + 20 nM CPT, ATP luminescence, 48 h; Potency, µM (doses to about 46.2 µM), without a hit: at the highest dose activity change, negative = growth inhibition, usual class: inhibitors; 12% of 420,000 active; also: nearly all actives have a fitted effect of over 55% in size
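Chicken DT40 Tdp1-/- cells complemented with human TDP1, 400 cells/well, exposed to compounds plus 20 nM camptothecin for at least 48 h at 37 C; viability read as ATP content by CellTiter-Glo luminescence.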
KB-3-1 tox: kills parental KB-3-1 adenocarcinoma cells. KB-3-1 viability, CellTiter-Glo ATP luminescence, 72 h. Potency, µM (series often up to 46.1 µM), hits mostly cytotoxic. 1.4% of 400,000 active. AID 1347075; also: nearly all actives have a fitted effect of over 60% in size
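Multi-concentration cytotoxicity screen in KB-3-1 cells grown in DMEM lacking phenol red with 10% FBS. After 72 h at 37 °C with compound, ATP-dependent luminescence was recorded.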
KB-V1 cytotox: kills drug-selected multidrug resistant KB-V1 cells | AID 1347076 | KB-V1 MDR cells viability, CellTiter-Glo, 72 h | Potency, µM (titrated, usually from 46.1 µM), actives largely listed as cytotoxic | 3.4% of 400,000 active; also: nearly all actives have a fitted effect of over 60% in size
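Luminescent ATP read-out (CellTiter-Glo, 10 min) measures survival of drug-selected KB-V1 MDR cells after 72 h, 37 degrees C compound exposure. Medium: phenol-red-free DMEM, 10% FBS. Values from fitted concentration-response curves.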
* = called active by the depositor; i = inactive; ? = inconclusive; . = not tested or not shown; ! = not active in a repeat. An excerpt weighted towards active compounds, which were near 19% of everything screened. Calls follow the shape of the dose curve; as a rule, active = well fitted curve in the direction sought with a large enough effect; inconclusive = small, poorly fitted or top-dose-only effect, or another doubt; inactive = no such curve, though single readings can be large; an effect the other way counts as inactive or inconclusive. Unless noted, % is scaled to controls: 0 for no effect and ±100 for the full control effect; potency is read from the fitted curve at half-maximal effect.

SMILES	TDP1 cell noCPT	HT1080 IDH1KD tx	HT1080NT lethal	DT40 TDP1 CPT	KB-3-1 tox	KB-V1 cytotox
COc1ccc(OC)c(Nc2nc(N(C)c3ccccc3)nc(N)c2[N+](=O)[O-])c1	?	-5.9%	-7.7%	?	i	i
CCCOc1ccccc1C1NC(=O)NC(C)=C1C(=O)OCc1ccccc1 (stereo not drawn)	?	?	?	23.1µM*	i	20.6µM*
Cc1ccc(Cn2ccnc2SCC(=O)Nc2ccc3c(c2)OCO3)cc1	-25.8%	.	.	12.2%	.	.
Cc1ccc2c(c1)C(=O)CC(c1ccccc1)S2 (stereo not drawn)	-25.8%	2.9%	-0.7%	-28.8%	i	i
N#Cc1cc2c(=O)n3ccccc3nc2n(-c2nnc(SCc3ccc(F)cc3)s2)c1=O	-23.1%	.	.	-18.0%	i	i
COc1ccc(OC)c(C(=O)c2ccc(C(=O)Nc3ccc4ccccc4c3)cc2)c1	18.4µM*	0.8%	4.0%	20.6µM*	i	?
CCOC(=O)c1c(C)[nH]c(C(=O)N2CCN(C(=O)OCC)CC2)c1C	10.6%	2.3%	5.4%	-0.3%	i	?
Cc1cc(C)c2c(n1)SCC(=O)N2CC(=O)Nc1cc(F)ccc1F	-7.0%	0.4%	8.1%	-6.7%	i	i
COc1ccc(-n2nnnc2C(c2cccc3ccccc23)N2CCN(C/C=C/c3ccccc3)CC2)cc1 (stereo not drawn)	8.2µM*	-23.9%	-27.5%	7.31µM*	i	i
O=c1c2oc3ccccc3c2n(Cc2ccccc2F)c(=O)n1Cc1ccco1	-1.3%	.	.	-15.3%	i	i
COc1cccc(C2=NS(=O)(=O)N(C)C(C(=O)Nc3ccccc3SC)=C2)c1	?	.	.	16.4µM*	i	i
O=C(Nc1ccncc1)c1ccc(S(=O)(=O)Nc2ccccc2)cc1	11.6µM*	-13.9%	-25.8%	14.6µM*	i	i
O=C(NCC1CCCO1)c1ccc2c(c1)N(Cc1ccc(F)cc1)CCS2 (stereo not drawn)	?	0.4%	4.9%	?	i	i
CN(C)CCNc1ncnc2c1ncn2[C@H]1CN(Cc2ccc(Cl)cc2)C[C@@H](CO)O1	-24.9%	-0.1%	11.7%	?	i	i
C[C@H]1CN([C@@H](C)CO)C(=O)CCCn2cc(nn2)CO[C@@H]1CN(C)C(=O)NC1CCCCC1	10.2%	19.4%	14.0%	0.2%	i	i
COc1cc(-c2nc(CN3CCN(C(=O)c4ccco4)CC3)c(C)o2)ccc1F	-11.6%	-1.4%	15.6%	-26.0%	?	i
CCOC(=O)C1CCN(C(=O)c2ccc(OCC(=O)Nc3cccc(C(F)(F)F)c3)c(OC)c2)CC1	9.2µM*	-9.8%	?	13µM*	i	?
CCn1c(=O)n(-c2ccc3c(c2)OCO3)c2nc(-c3cc(OC)ccc3OC)nc(C(N)=O)c21	-15.5%	.	.	10.8%	i	i
Cc1ccn2c(Nc3ccc4c(c3)OCO4)c(-c3ccc(N(C)C)cc3)nc2c1	?	.	.	13µM*	i	i
O=C(Nc1ccc(Br)cc1)N1CCC(CN2CCCC2)CC1	-13.1%	.	.	?	.	.
COc1ccc(OC)c(S(=O)(=O)Nc2ccc(-c3ccc4nnc(C)n4n3)cc2)c1	8.2µM*	?	-23.9%	8.2µM*	i	i
COCCNC(=O)c1ccccc1NC(=O)c1nsc2ccccc12	?	.	.	?	i	i
Cc1ccc(-c2ccc(CN3C(C)C(=O)N(Cc4cn(Cc5ccco5)nn4)CCS3(=O)=O)cc2)c(C)c1 (stereo not drawn)	?	?	?	?	i	i
C=CCCC(=O)Nc1ccc(Br)cn1	18.4µM*	?	?	?	?	?
COc1ccc(NS(=O)(=O)c2cccc(C(=O)NC3CCN(Cc4ccccc4)CC3)c2)cc1	?	?	?	14.6µM*	i	i
SMILES	TDP1 cell noCPT	HT1080 IDH1KD tx	HT1080NT lethal	DT40 TDP1 CPT	KB-3-1 tox	KB-V1 cytotox
CO/N=C/c1ccc(N2CCOCC2)c([N+](=O)[O-])c1	-10.8%	13.0%	6.3%	16.3%	i	i
COc1ccc(OC)c(S(=O)(=O)NCc2ccccn2)c1	-2.4%	4.8%	-7.2%	-1.9%	i	i
NC(=O)C1CCN(C(=O)c2ccccc2NC(=O)c2nsc3ccccc23)CC1	-8.0%	.	.	?	i	i
Cc1ccccc1C(=O)Nc1nc2c(s1)CC(C(C)(C)C)CC2 (stereo not drawn)	11.6µM*	.	.	16.4µM*	i	i
O=C(Nc1cccc(C(=O)Nc2ccccc2F)c1)c1ccccc1	23.1µM*	0.9%	-4.9%	?	i	?
CC1CCCN(S(=O)(=O)c2cc3c4c(c2)CC(=O)N4CCC3)C1 (stereo not drawn)	-25.2%	.	.	-24.1%	i	i
COc1ccc(NC(=O)c2ccco2)c(NC(=O)c2ccc([N+](=O)[O-])cc2)c1	10.1%	-8.4%	-17.3%	-17.9%	i	i
COc1ccc(CN2CCN(c3ncnc4sc5c(c34)CC(C)CC5)CC2)cc1F (stereo not drawn)	6.51µM*	.	.	14.6µM*	i	i
O=C(O)/C=C/C(=O)Nc1ccc(S(=O)(=O)Nc2nccs2)cc1	2.1%	17.3%	?	-0.7%	i	i
COc1ccc(N(C(=O)COc2ccc(Br)cc2)S(=O)(=O)c2ccc(C)cc2)cc1	20.6µM*	.	.	?	i	i
Nc1c(S(=O)(=O)c2ccccc2)c2nc3ccccc3nc2n1CCN1CCOCC1	?	6.9%	-5.1%	-21.6%	i	i
CCNc1ccc(Br)cc(C(=O)/C=C/c2ccc3c(c2)OCO3)c1=O	?	-5.2%	-4.4%	29.1µM*	i	i
O=C(/C=C/c1ccco1)N1CCN(C/C=C/c2ccccc2)CC1	?	7.4%	19.2%	?	i	14.6µM*
Cn1c(=O)c(CCc2ccccc2)nc2cnc(N3CCNCC3)nc21	9.2µM*	.	.	?	.	.
CCCC(C(=O)NCc1cccc(Cl)c1)N1Cc2ccccc2C1=O (stereo not drawn)	11.6µM*	.	.	?	i	i
